The results in this text go back to PubChem BioAssay.

A short description of test [1]: hESC survival regulators, cell-based (AID 493140; call rule not given here;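 also: cells exposed to compounds for four days before counting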). The conditions noted are these: human embryonic stem cell survival screen; stronger effect = higher value.
Test [2] is described as follows: sensitizers of A549 cells to miR-34 induction, primary screen, imaging, A549 dox-inducible miR-34, nuclei and caspase counts (AID 1347080;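 active = compounds whose cell count with miR-34 switched on is under 0.7 times the count with it off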). The settings on record: A549 miR-34 inducible, Hoechst nuclei count, 48 h.
Test [3] can be described thus: liver-stage malaria parasite growth inhibition, primary screen, cell-based, HepG2, luciferase luminescence, HepG2 viability (AID 624349).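 Also: 100% = mean of DMSO negative control wells on the same plate.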 The conditions noted are these: P. berghei liver stage in HepG2, luciferase luminescence, concentration not given here; parasite load remaining: stronger effect = lower value; viability: measured here: HepG2 viability without parasites.
The nature of test [4]: inhibitors of Cryptococcus chitosan production, flow cytometry, Cibacron Brilliant Red staining (AID 1347148; call rule not given here;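 also: compound exposure lasted three days at 37 degrees C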). The conditions noted are these: Cryptococcus neoformans chitosan, stronger effect = lower value; at 10 µM unless noted.
Where [5] appears, read: measured here: relative caspase fold change +Dox/-Dox.
Setting [6] is: measured here: total cells with miR-34 induction, stronger effect = lower value.
Setting [7] is: measured here: total cells without miR-34 induction.
The mark [8] stands for this setting: stronger effect = lower value, cell number ratio, induced over uninduced.

SMILES strings stand for the structures. Values joined by “and” are separate entries in the source; they are usually repeats but may differ in a detail not shown here. Identical values can stand only once. Active and inactive are the calls of the source. Rule as the data show it, unless noted: active = parasite load remaining mostly below about 12% (no sharp cut-off); inactive = mostly above about 10%.

`CCCCCCCCCCCCCCCCOC[C@@H](O)COP(=O)([O-])OCC[N+](C)(C)C`: in test [1], the survival was 114 (inactive). Also, the fold change was 0.982 (inactive) and 0.938 (inactive) in test [2] (stronger effect = lower value); 1.56 and 0.831 in test [2] (setting [5]). In addition, the cell count in test [2] (setting [6]) was 5950 and 5610; in test [2] (setting [7]) it was 6060 and 5980.

Regarding `CCN1C[C@@]2(COC)C3[C@@H](OC)[C@H]4[C@@H]1[C@@]3(C1C[C@@]3(O)[C@H](OC(=O)c5ccccc5)C1[C@]4(OC(C)=O)[C@@H](O)[C@H]3OC)[C@@H](OC)C[C@H]2O` (stereo partly drawn), the survival in test [1] is 3.83 (inactive). In addition, the parasite load remaining in test [3] was 56% (inactive) and 73.1% (inactive). Moreover, in test [3], the viability was 104% and 80.1%. The fold change was 0.874 (inactive) in test [2] (stronger effect = lower value) and 1.14 in test [2] (setting [5]). Moreover, the cell count came to 8650 in test [2] (setting [6]) and 9900 in test [2] (setting [7]).

On to `CC[C@H]1C2C[C@H]3[C@@H]4N(C)c5ccccc5C45C[C@H](C2[C@H]5O)N3[C@@H]1O` (stereo partly drawn), for which the parasite load remaining in test [3] was 126% (inactive). In addition, the viability in test [3] was 98.7%. Further, the fold change in test [2] (setting [8]) is 0.84 (inactive); in test [2] (setting [5]), 1.31. Besides, the cell count in test [2] (setting [6]) worked out at 8780; in test [2] (setting [7]), 10400.

With `C[C@@]1(CO)[C@H]2CC[C@@H]3C[C@H]4C[C@@]3(CC[C@@]4(O)CO)[C@]2(C)CC[C@@H]1O`, in test [4], the fold fluorescence was 13 [at 147.7 µM] (inactive).

For `CC(C)[C@@H]1NC(=O)[C@H](C(C)C)OC(=O)[C@@H](C(C)C)NC(=O)[C@@H](C)OC(=O)[C@@H](C(C)C)NC(=O)[C@H](C(C)C)OC(=O)[C@@H](C(C)C)NC(=O)[C@@H](C)OC(=O)[C@H](C(C)C)NC(=O)[C@H](C(C)C)OC(=O)[C@H](C(C)C)NC(=O)[C@H](C)OC1=O`, the fold fluorescence in test [4] was 7.5 [at 45 µM] (inactive).

Turning to `CCN1C[C@]2(COC)CC[C@H](O)[C@]34C1[C@](O)([C@@H](OC)[C@H]23)[C@@]1(O)C[C@H](OC)[C@H]2C[C@@H]4[C@@H]1[C@H]2OC`, the parasite load remaining in test [3] was 79.1% (inactive). Besides, the viability in test [3] worked out at 102%. Also, the fold change was 0.871 (inactive) in test [2] (setting [8]) and 0.967 in test [2] (setting [5]). The cell count was 9200 in test [2] (setting [6]) and 10600 in test [2] (setting [7]).

Turning to `CC(Cc1ccccc1)NCCC(c1ccccc1)c1ccccc1` (stereo not drawn) (tested in a mixture with another compound), the parasite load remaining in test [3] was 65.1% (inactive). Besides, the viability in test [3] was determined as 77.8%. In addition, the fold change is 0.804 (inactive) in test [2] (stronger effect = lower value) and 1.52 in test [2] (setting [5]). The cell count in test [2] (setting [6]) turned out to be 5460; in test [2] (setting [7]) it was 6790.

Take `C=C1C/C(=C/C)C(=O)O[C@@H]2CCN3CC=C(COC(=O)[C@]1(C)O)[C@H]23`: the survival in test [1] is 10.6 (inactive). Moreover, in test [3], the parasite load remaining was 91.1% (inactive) and 73.7% (inactive). Also, the viability in test [3] is 125% and 77.7%. Moreover, the fold change in test [2] (stronger effect = lower value) is 0.88 (inactive); in test [2] (setting [5]), 1.73. Besides, the cell count worked out at 9540 in test [2] (setting [6]) and 10800 in test [2] (setting [7]).

On to `CC1(C)[C@@H](O)C[C@H]2[C@](C)(O)[C@@H]3CCC4[C@@H](O)[C@@]3(C[C@@H](O)[C@@]21O)C[C@@]4(C)O`, for which the fold fluorescence in test [4] is 2.34 [at 135 µM] (active).

Take `CN1C[C@H](C(=O)N[C@]2(C)C[C@@]3(O)C4CCCN4C(=O)[C@H](Cc4ccccc4)N3C2=O)C=C2c3cccc4[nH]cc(c34)C[C@H]21` (stereo partly drawn): the parasite load remaining in test [3] was 49.1% (inactive). Besides, the viability in test [3] worked out at 102%. In addition, the fold change in test [2] (setting [8]) is 0.836 (inactive); in test [2] (setting [5]), 6.73. For the same compound, the cell count is 10900 in test [2] (setting [6]) and 13000 in test [2] (setting [7]).

For `CN1C2CCCC1CC(=O)C2`, the survival in test [1] was 10.2 (inactive). The parasite load remaining in test [3] was 169% (inactive) and 77.1% (inactive). In test [3], the viability is 110% and 77.5%. Also, the results for the fold change in test [2] (setting [8]) and in test [2] (setting [5]) were 0.891 (inactive) and 1.28, respectively. For the same compound, the cell count worked out at 9180 in test [2] (setting [6]) and 10300 in test [2] (setting [7]).

On to `COc1cc2c(c(OC)c1OC)-c1ccc(O)c(=O)cc1[C@@H](N)CC2`, for which the parasite load remaining in test [3] is 106% (inactive). Further, the viability in test [3] is 105%. Besides, the results for the fold change in test [2] (setting [8]) and in test [2] (setting [5]) were 0.884 (inactive) and 1.33, respectively. Further, the figures for the cell count in test [2] (setting [6]) and in test [2] (setting [7]) were 5720 and 6460, respectively.

For `C[C@H]1CCC2(NC1)O[C@H]1C[C@H]3[C@@H]4CC[C@H]5C[C@@H](O[C@@H]6O[C@H](CO)[C@H](O[C@@H]7O[C@H](CO)[C@@H](O)[C@H](O[C@@H]8OC[C@@H](O)[C@H](O)[C@H]8O)[C@H]7O[C@@H]7O[C@H](CO)[C@@H](O)[C@H](O)[C@H]7O)[C@H](O)[C@H]6O)CC[C@]5(C)[C@H]4CC[C@]3(C)[C@H]1[C@@H]2C` (stereo partly drawn), the parasite load remaining in test [3] was 1.56% (inactive). In addition, the viability in test [3] stood at 9.75%. Also, the fold change was 0.761 (inactive) in test [2] (setting [8]) and 0.652 in test [2] (setting [5]). Further, the cell count in test [2] (setting [6]) stood at 430; in test [2] (setting [7]) it was 564.

For `C[N+]1=Cc2cc3c(cc2CC1)OCO3`, in test [3], the parasite load remaining was 30.1% (inactive). The viability in test [3] turned out to be 46.5%. For the same compound, the fold change in test [2] (setting [8]) was 0.917 (inactive); in test [2] (setting [5]), 1.08. Also, the cell count in test [2] (setting [6]) amounted to 9060; in test [2] (setting [7]), 9880.

Regarding `C=C1[C@@H](O)[C@]23C[C@@H]1[C@@H](O)C[C@H]2[C@@]12C4[C@@H]3C[C@@H]1[C@@](C)(CC[C@@H]2O)CN4CC`, the parasite load remaining in test [3] is 76.8% (inactive). For the same compound, in test [3], the viability came out at 104%. Moreover, the figures for the fold change in test [2] (setting [8]) and in test [2] (setting [5]) were 0.894 (inactive) and 0.861, respectively. Also, the cell count came out at 8910 in test [2] (setting [6]) and 9970 in test [2] (setting [7]).

`CCN1C[C@]2(COC)CC[C@H](O)[C@]34C1[C@H](C[C@H]23)[C@@]1(O)C[C@H](OC)[C@H]2C[C@@H]4[C@@H]1[C@H]2OC(C)=O`: the parasite load remaining in test [3] was 81.9% (inactive). Also, the viability in test [3] worked out at 71.5%. Besides, the fold change in test [2] (setting [8]) is 0.961 (inactive); in test [2] (setting [5]) it was 0.467. Also, the values for the cell count in test [2] (setting [6]) and in test [2] (setting [7]) were 9850 and 10200, respectively.

For the compound `CCN1C[C@]2(C)CC[C@H](O)[C@]34C1[C@H](C[C@H]23)[C@@]1(O)C[C@H](OC)[C@H]2C[C@@H]4[C@@H]1C2O` (stereo partly drawn), the parasite load remaining in test [3] was 57.3% (inactive). Moreover, the viability in test [3] was found to be 100%. Further, the fold change is 0.863 (inactive) in test [2] (setting [8]) and 1.17 in test [2] (setting [5]). The figures for the cell count in test [2] (setting [6]) and in test [2] (setting [7]) were 9000 and 10400, respectively.

As for `C[C@@H]1O[C@@H](O[C@@H]2C=C3CCC4C(CC[C@]5(C)[C@@H](c6ccc(=O)oc6)CC[C@]45O)[C@@]3(C)CC2)[C@H](O)[C@H](O)[C@H]1O` (stereo partly drawn), the parasite load remaining in test [3] was 0.58% (inactive). Moreover, the viability in test [3] worked out at 13.4%. Also, the fold change in test [2] (setting [8]) is 1.51 (inactive); in test [2] (setting [5]), 0.74. The figures for the cell count in test [2] (setting [6]) and in test [2] (setting [7]) were 696 and 460, respectively.

`C=C[C@]12CN(C)[C@@H]3[C@H]4COC(CC41)[C@]1(C(=O)Nc4ccccc41)[C@@H]32`: the parasite load remaining in test [3] is 100% (inactive). In addition, in test [3], the viability is 94.8%. In addition, the fold change was 0.845 (inactive) in test [2] (setting [8]) and 1.55 in test [2] (setting [5]). Also, the cell count stood at 8470 in test [2] (setting [6]) and 10000 in test [2] (setting [7]).

Regarding `NCCC(O)C(=O)N[C@@H]1C[C@H](N)[C@@H](OC2O[C@H](CN)[C@@H](O)[C@H](O)[C@H]2N)[C@H](OC2O[C@H](CO)C(O)[C@H]2O)[C@H]1O` (stereo partly drawn), the parasite load remaining in test [3] is 106% (inactive). Further, the viability in test [3] was 91%. Further, the figures for the fold change in test [2] (setting [8]) and in test [2] (setting [5]) were 0.815 (inactive) and 1.54, respectively. Moreover, the results for the cell count in test [2] (setting [6]) and in test [2] (setting [7]) were 7990 and 9800, respectively.

In the case of `CN1C(CC(O)c2ccccc2)CCCC1CC(O)c1ccccc1` (stereo not drawn), the survival in test [1] is 5.42 (inactive). Moreover, in test [3], the parasite load remaining was 93.7% (inactive) and 75.5% (inactive). Moreover, the viability in test [3] was 96.2% and 77.8%. The fold change in test [2] (stronger effect = lower value) was 0.827 (inactive); in test [2] (setting [5]), 1.06. Also, the cell count came out at 8680 in test [2] (setting [6]) and 10500 in test [2] (setting [7]).

As to `CC(=O)O[C@H]1C[C@H](O[C@H]2[C@@H](O)C[C@H](O[C@H]3[C@@H](O)C[C@H](O[C@H]4CC[C@@]5(C)[C@H](CC[C@]6(C)[C@]5(C)C[C@@H](O)[C@]5(C)[C@@H](C7=CC(=O)OC7)CC[C@@]56O)C4)O[C@@H]3C)O[C@@H]2C)O[C@H](C)[C@H]1O[C@@H]1O[C@H](CO)[C@@H](O)[C@H](O)[C@H]1O`, the parasite load remaining in test [3] was 0.31% (inactive). The viability in test [3] was determined as 66.6%. Also, the fold change was 0.992 (inactive) in test [2] (setting [8]) and 1.14 in test [2] (setting [5]). The cell count in test [2] (setting [6]) was 808; in test [2] (setting [7]) it was 815.

As to `CC(CCC(=O)O)CC(C)CC(C)C(=O)/C=C(\O)C(C)CC(C)C/C=C/C(C)C(O)C(C)C(O)CC1CCC(C)(C2CCC(C)(C(C)O)O2)O1` (stereo not drawn), the fold fluorescence in test [4] was 5.45 [at 70.5 µM] (inactive).

On to `CC1=CC(=O)C2=C(C)C[C@H](O)[C@@H]3[C@H](OC(=O)[C@H]3C)[C@@H]12`, for which, in test [1], the survival was 7.92 (inactive). Also, the parasite load remaining in test [3] was 98.5% (inactive). Moreover, the viability in test [3] came out at 100%. For the same compound, the fold change in test [2] (stronger effect = lower value) is 0.829 (inactive); in test [2] (setting [5]), 1.6. Besides, the cell count turned out to be 8050 in test [2] (setting [6]) and 9720 in test [2] (setting [7]).
